# Measured values as given in PubChem BioAssay (Tox21).
# Inconclusive results are not listed. Entries that show only a call come without a potency. The source made the active and inactive calls. Calls come from the whole dose curve; as a rule, active = well fitted inhibition curve with a large enough effect in the repeat runs; inconclusive = weak or mixed curves; inactive = no such curve, though single readings can be large or run the other way.
# Molecular target: Cytochrome P450 3A4 (Homo sapiens) (UniProt P08684)
# Sequence (P08684 whole entry, looked up): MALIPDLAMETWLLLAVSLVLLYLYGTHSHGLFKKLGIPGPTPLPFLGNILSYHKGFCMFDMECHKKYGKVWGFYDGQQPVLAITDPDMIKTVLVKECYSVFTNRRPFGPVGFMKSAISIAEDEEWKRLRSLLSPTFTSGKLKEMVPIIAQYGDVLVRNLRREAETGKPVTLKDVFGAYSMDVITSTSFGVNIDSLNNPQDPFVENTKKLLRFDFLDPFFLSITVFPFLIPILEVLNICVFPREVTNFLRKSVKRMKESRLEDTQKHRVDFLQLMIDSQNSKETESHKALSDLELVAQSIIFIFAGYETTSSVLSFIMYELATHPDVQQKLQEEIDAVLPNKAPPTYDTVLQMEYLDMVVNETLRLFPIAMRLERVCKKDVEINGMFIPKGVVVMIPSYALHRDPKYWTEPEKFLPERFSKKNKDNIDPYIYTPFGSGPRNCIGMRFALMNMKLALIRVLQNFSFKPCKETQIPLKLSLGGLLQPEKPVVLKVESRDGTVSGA
# Assay: Cytochrome P450 Family 3 Subfamily A Member 4 (CYP3A4) small molecule antagonists: luciferase reporter qHTS assay (AID 1671201); note: nearly all actives have a fitted effect of over 50% in size
# Settings: P450-Glo CYP3A4 enzyme, luciferin luminescence, 1 h; series mostly up to 115 µM
# Method in brief: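 P450-Glo CYP3A4 system with proluciferin substrate; compounds preincubated 10 min RT with enzyme-substrate mix, then NADPH regeneration added for 1 h RT. Detection reagent 20 min, luminescence read as relative luminescence units.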
# Potency is the fitted concentration of half-maximal effect.
row,Structure (SMILES),Potency
1,O=C1Cc2ccccc2N1c1c(Cl)cccc1Cl,17.8 µM (active)
2,O=C(O)CCCCCCCCCCCBr,inactive
3,COc1ccccc1Oc1c(NS(=O)(=O)c2ccc(C(C)(C)C)cc2)nc(-c2ncccn2)nc1OCCO,inactive
4,CCC(C)(C)OC,inactive
5,Oc1cccc(O)c1O,inactive
6,CN1C(=O)N(c2ccccc2Br)Cc2cnc(Nc3ccc4c(c3)OCC(CO)O4)nc21 (stereo unspecified),inactive
7,Clc1cc(Cl)nc(Cl)n1,inactive
8,O=c1cc(-c2ccccc2)oc2cc(O)cc(O)c12,17.8 µM (active)
9,CC/C=C1/OC(=O)c2ccccc21,inactive
10,CCOc1cccc(-n2cc(C(=O)N3CCN(c4cc(C(=O)O)c5ccccc5c4)CC3)nc2-c2ccc(C)cc2)c1,inactive
11,CN1C(=O)c2ccccc2C1=O,inactive
12,OC[C@H]1O[C@@H](n2cnc3c(=S)nc[nH]c32)[C@H](O)[C@@H]1O,inactive
13,CC(C)(O)c1ccc(CNC(=O)c2cccnc2Oc2ccc3nonc3c2)cc1,25.2 µM (active)
14,CC1(C)O[C@@H]2C[C@H]3[C@@H]4C[C@H](F)C5=CC(=O)C=C[C@]5(C)[C@H]4[C@@H](O)C[C@]3(C)[C@]2(C(=O)CO)O1,4.9 µM (active)
15,OC1(c2ccccc2)CCNCC1,inactive
16,CCCCCCCCCI,inactive
17,O=C1c2ccccc2C(=O)c2c(O)c(O)cc(O)c21,inactive
18,CCC(=O)C1CC(C(C)C)CC=C1C (stereo unspecified),39.9 µM (active)
19,CC(=O)OCCN(CCOC(C)=O)c1ccc(N=Nc2ccc([N+](=O)[O-])cc2C#N)cc1,3.56 µM (active)
20,CCCCCCNC(=O)n1cc(F)c(=O)[nH]c1=O,inactive
21,c1csc(SSc2cccs2)c1,inactive
